13 compounds from PubChem BioAssay (NCI) can be followed below.

The panel holds about 83,000 compounds, 20% with a hit somewhere; the sample as a whole holds those more often.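 Method: cells in 96-well plates; compound added at one concentration; 48 h incubation; percent growth measured; values under 10 scored active.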 Unmarked numbers belong to inactive results. Active and inactive are the calls of the source.

What all share (assay): NCI-60 one-dose screen, 48 h (100 = growth as untreated, 0 = no growth, -100 = all killed)
Experiment [1] has as its system EKVX NSCLC. Particulars: 10 µM unless noted.
In experiment [2] the test system is UO-31 renal. Particulars: 10 µM unless noted.
In experiment [3] the test system is TK-10 renal. Conditions: 10 µM unless noted.
Experiment [4] deals with ACHN renal. Particulars: 10 µM unless noted.
In experiment [5] the test system is CAKI-1 renal. Particulars: 10 µM unless noted.
Experiment [6] has as its system A498 renal. Conditions: 10 µM unless noted.
Experiment [7] has as its system CCRF-CEM leukemia. Particulars: 10 µM unless noted.
Experiment [8] relates to MOLT-4 leukemia. Conditions: 10 µM unless noted.
For experiment [9], the system named is SR leukemia. Particulars: 10 µM unless noted.
Experiment [10] concerns RPMI-8226 leukemia. Conditions: 10 µM unless noted.
In experiment [11] the test system is OVCAR-8 ovarian. Conditions: 10 µM unless noted.
In experiment [12] the test system is OVCAR-5 ovarian. Conditions: 10 µM unless noted.
Experiment [13] deals with OVCAR-4 ovarian. Particulars: 10 µM unless noted.
The subject of experiment [14] is SK-OV-3 ovarian. Particulars: 10 µM unless noted.
Experiment [15] deals with IGROV1 ovarian. Particulars: 10 µM unless noted.
The test system of experiment [16] is OVCAR-3 ovarian. Particulars: 10 µM unless noted.
For experiment [17], the system named is HS 578T breast. Particulars: 10 µM.
Experiment [18] has as its system NCI/ADR-RES ovarian. Conditions: 10 µM unless noted.
Experiment [19] deals with SN12C renal. Conditions: 10 µM unless noted.

As for `Cc1[nH]n(C(N)=S)c(=O)c1N=Nc1ccc(S(=O)(=O)Nc2ccncn2)cc1`, the growth in experiment [1] was 120%; in experiment [2], 84.6%; in experiment [3], 126%; in experiment [4], 106%; in experiment [5] it was 155%; in [6] it was 87.4%. Besides, the growth in [7] is -34.3% (active); in experiment [8] it was 106%; in experiment [9], 111%; in experiment [10], 47.2%; in experiment [11] it was 106%; in experiment [12], 111%. Further, the growth was 95.1% in [13]; 100% in experiment [14]; 67.3% in experiment [15]; 99% in [16]; 86.2% in experiment [17]; 104% in [18].
Take `CO[C@H]1C[C@@H]2CC[C@@H](C)[C@@](O)(O2)C(=O)C(=O)N2CCCC[C@H]2C(=O)O[C@H]([C@H](C)C[C@@H]2CC[C@@H](OC(=O)C(C)(CO)CO)[C@H](OC)C2)CC(=O)[C@H](C)/C=C(\C)[C@@H](O)[C@@H](OC)C(=O)[C@H](C)C[C@H](C)\C=C/C=C/C=C/1C`: the growth in [1] was 36.8%; in experiment [2] it was 15.3%; in experiment [3], 26.1%; in [4] it was 32.6%; in experiment [5], 30.9%; in experiment [6] it was 8.36% (active). For the same compound, the growth is 16.2% in experiment [7]; 0.877% (active) in experiment [8]; 3.69% (active) in [9]; 11.4% in [10]; 22.3% in [11]; 47.1% in experiment [12]. Also, the growth in [13] was 28.2%; in experiment [14] it was 20.4%; in [15], 11.4%; in experiment [16] it was 33.5%; in experiment [18] it was 45.9%.
Take `Cc1cn(-c2cc(NC(=O)c3ccc(C)c(Nc4nccc(-c5cnccn5)n4)c3)cc(C(F)(F)F)c2)cn1`: the growth was 107% in [1]; 62.9% in [2]; 102% in experiment [3]; 83.7% in experiment [4]; 97.6% in [5]; 106% in experiment [6]. Further, the growth was 52.6% in experiment [8]; 21.5% in experiment [9]; 54% in experiment [10]; 47.1% in experiment [11]; 79% in [12]; 99.7% in experiment [13]. The growth in experiment [14] is 59.4%; in experiment [15] it was 85.1%; in experiment [16], 103%; in [18], 63.8%.
For the compound `COC(=O)[C@@H](OC)[C@@H]1Cc2cc3cc(OC4CC(OC5CC(O)C(O)C(C)O5)C(O)C(C)O4)c(C)c(O)c3c(O)c2C(=O)[C@H]1OC1CC(OC2CC(OC3CC(C)(O)C(O)C(C)O3)C(O)C(C)O2)C(O)C(C)O1` (some centres undefined), the growth was 9.91% (active) in [1]; 9.04% (active) in [19]; -9.9% (active) in experiment [2]; 4.79% (active) in [4]; 14.8% in experiment [5]; -42.9% (active) in experiment [6]. For the same compound, the growth was -9.54% (active) in experiment [8]; 4.74% (active) in experiment [9]; -17.5% (active) in experiment [10]; 10.2% in experiment [11]; 18.8% in [12]; 3.96% (active) in experiment [13]. Further, the growth is 21% in experiment [14]; 28% in experiment [15]; 6.49% (active) in experiment [16]; -10.5% (active) in experiment [17]; 42.7% in [18].
On to `O=C(Cn1ccnc1)Nc1ccc(-c2nc3ccccc3s2)cc1`, for which the growth in experiment [1] was 61.4%; in [19], 84.6%; in experiment [2], 60.4%; in experiment [5] it was 66.2%; in experiment [6] it was 57.5%; in [7] it was 69.1%. For the same compound, the growth was 68.1% in experiment [8]; 36.5% in [9]; 52% in [10]; 80.3% in experiment [11]; 104% in experiment [12]; 34.8% in experiment [13]. The growth was 87.8% in experiment [14]; 68.9% in [15]; 62.2% in experiment [16]; 86.9% in experiment [17]; 88.2% in experiment [18].
As to `O=C(O)c1ccc2c(c1)nc(Nc1cccc(Cl)c1)c1ccncc12`, the growth in [1] was 19.6%; in [19], 12.5%; in experiment [2] it was -14% (active); in experiment [4] it was -0.277% (active); in [5], -16.7% (active); in [6], -49.9% (active). Also, the growth in experiment [7] is 3.22% (active); in experiment [8] it was -6.15% (active); in [9] it was -11.3% (active); in experiment [10], 10.6%; in experiment [11] it was 5.65% (active); in experiment [12], 10.6%. Besides, the growth in experiment [13] was -2.42% (active); in experiment [14] it was -27.1% (active); in experiment [15], -22.2% (active); in experiment [16], 2.03% (active); in experiment [18] it was 5.81% (active).
With `C=CCN(/C=C1/C(=O)O[C@H](COC)[C@@]2(C)C1=C(O)C(=O)C1=C2[C@H](OC(C)=O)C[C@]2(C)C(=O)CC[C@@H]12)CC=C`, the growth in experiment [1] is 21.8%; in experiment [2] it was 3.12% (active); in experiment [3] it was 3.59% (active); in experiment [4], 24.7%; in experiment [5], 8.92% (active); in experiment [6], -66.8% (active). Further, the growth was 12.8% in [7]; -2.31% (active) in experiment [8]; 0.113% (active) in experiment [9]; 35.2% in experiment [10]; 29.4% in experiment [11]; 20.5% in experiment [12]. Also, the growth in experiment [13] is 30.6%; in [14], -19.6% (active); in experiment [15], -1.93% (active); in [16], 21%; in experiment [18], 35.4%.
Regarding `O=C1OCC2=C1C(c1cccc(F)c1)c1cc3c(cc1N2CCO)OCCO3` (centres undefined), the growth in experiment [1] was 37.5%; in experiment [2], 42.1%; in experiment [3] it was 57.7%; in experiment [4] it was 23.9%; in [5], 31.8%; in experiment [7], 7.52% (active). Besides, the growth in experiment [8] was 7.49% (active); in experiment [9], 12.3%; in experiment [10], 22.1%; in [11], 24.4%; in experiment [12], 30.8%; in experiment [13] it was 45%. Further, the growth in [14] was 27.1%; in experiment [15] it was 26.3%; in experiment [16] it was -13.9% (active); in experiment [17] it was 31.4%; in experiment [18], 6.36% (active).
In the case of `CCN(CCCOc1ccc2c(Nc3cc(CC(=O)Nc4cccc(F)c4)[nH]n3)ncnc2c1)CCOP(=O)(O)O`, the growth in experiment [1] was 99.3%; in experiment [2], 69.3%; in experiment [3] it was 83.9%; in [4], 95.5%; in experiment [5], 58.1%; in [6] it was 98.4%. The growth was 51.4% in experiment [7]; 46.5% in [8]; 36.3% in experiment [9]; 91.5% in experiment [10]; 70.2% in experiment [11]; 59.3% in experiment [12]. For the same compound, the growth is 79.9% in [13]; 77.1% in experiment [14]; 62.4% in experiment [15]; 78.2% in [16]; 98.3% in experiment [18].
Take `COc1cc(Nc2ncc(F)c(Nc3ccc4c(n3)NC(=O)C(C)(C)O4)n2)cc(OC)c1OC`: the growth in experiment [1] is 52.4%; in experiment [2], 2.95% (active); in experiment [4], 5.32% (active); in experiment [5], 9.51% (active); in [6], -43.9% (active); in experiment [7] it was 61%. Moreover, the growth in experiment [8] was 52.4%; in experiment [9] it was 38.5%; in [10], 71.8%; in experiment [11] it was 67.3%; in experiment [12] it was 24.1%; in experiment [13], 73.8%. In addition, the values for the growth in experiment [14], in experiment [15] and in [16] were 21.8%, -9.34% (active) and 63.4%, respectively.
As to `Cc1cc(Nc2ncnc3ccc(NC4=NC(C)(C)CO4)cc23)ccc1Oc1ccn2ncnc2c1`, the growth in [1] is 41.6%; in experiment [19], 33.1%; in experiment [2], 14.9%; in [4], 21.1%; in experiment [5], 13.8%; in experiment [6], -16% (active). In addition, the growth in [8] was 16.7%; in [9] it was -14.4% (active); in experiment [10] it was 24.3%; in [11] it was 37.3%; in experiment [12] it was 14.3%; in [13], 44.2%. Also, the growth was 14.6% in experiment [14], -19.6% (active) in experiment [15] and 46.8% in experiment [16].
For `C[C@@H]1COCCN1c1cc(C2([S@](C)(=N)=O)CC2)nc(-c2ccnc3[nH]ccc23)n1`, the growth is 54.2% in experiment [1]; 13.2% in [2]; 42.9% in experiment [3]; 7.85% (active) in experiment [4]; 28.9% in experiment [5]; -21.2% (active) in experiment [6]. Besides, the growth is 7.78% (active) in experiment [7]; 7.26% (active) in [8]; 7.14% (active) in [9]; 30.7% in experiment [11]; 34.5% in [12]; 30.3% in experiment [13]. For the same compound, the growth in experiment [14] was 4.16% (active); in experiment [15], 17.7%; in experiment [16], 31.7%; in [18], 80.4%.
For the compound `C[C@H](NC(=O)c1c(N)nn2cccnc12)c1cc2cccc(C#Cc3cnn(C)c3)c2c(=O)n1-c1ccccc1`, the growth in experiment [1] is 33.9%; in experiment [19], 40.6%; in experiment [2], 10.6%; in experiment [4] it was 20.7%; in experiment [5], 21.3%; in experiment [6], -24.3% (active). Also, the growth in experiment [8] was -4.98% (active); in experiment [9], 3.42% (active); in experiment [10] it was 4.95% (active); in experiment [11], 28.1%; in experiment [12] it was 45.1%; in experiment [13] it was 31.1%. Moreover, the growth was -1.83% (active) in experiment [14], -22.7% (active) in experiment [15] and 19.9% in experiment [16].
